Data: PubChem BioAssay AID686979 (National Center for Advancing Translational Sciences (NCATS), 2013)
Out of some 420,000 compounds screened, about 50,000 (12%) were called active. Roughly 26% stayed inconclusive and do not appear here. Calls follow the shape of the dose curve; as a rule, active = well fitted inhibition curve with a large enough effect; inconclusive = small, poorly fitted or top-dose-only effect; inactive = flat fitted curve, though single readings scatter. This excerpt belongs to a sample that is enriched for actives.

Experiment: qHTS for Inhibitors of human tyrosyl-DNA phosphodiesterase 1 (TDP1): qHTS in cells in presence of CPT; also: nearly all actives have a fitted effect of over 55% in size
Conditions: chicken DT40 Tdp1-/-;hTDP1 cells + 20 nM CPT, ATP luminescence, 48 h; series mostly up to 46.2 µM; activity change, negative = growth inhibition: at the top concentration
Method in brief: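 Chicken DT40 Tdp1-/- cells stably complemented with human TDP1 were seeded at 400 cells/well in medium containing 20 nM camptothecin, exposed to pin-transferred compounds, and grown at 37 °C for at least 48 hr. Viability was read as ATP luminescence.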
% is scaled to controls: 0 for no effect and ±100 for the full control effect; potency is read from the fitted curve at half-maximal effect.

| SMILES | activity change, negative = growth inhibition | Potency |
| --- | --- | --- |
| CCCNC(=O)C1(C)CCN(C(=O)c2ccccc2OC(F)(F)F)C1 (stereo not given) | -16.5% (inactive) |  |
| O=C(CSc1nc2ccccc2c(=O)n1Cc1ccc(F)cc1)NCC1CCCO1 (stereo not given) | -24.9% (inactive) |  |
| Cc1cc(Br)cn2c(Cc3ccccc3C(F)(F)F)c(C3CCCCC3)nc12 | -28.2% (inactive) |  |
| CCCC12CN3CC(CCC)(CN(C1)C3c1c[nH]c3ccc(OC)cc13)C2=O (stereo not given) |  | 18.4 µM (active) |
| Cc1cc(C(=O)CCC(=O)NNC(=O)c2ccccc2O)c(C)s1 | 3.31% (inactive) |  |
| Cc1cc(C(=O)NCCc2ccc(Cl)cc2)n(-c2ccccc2)n1 |  | 20.6 µM (active) |
| CC(C)(C)n1nc2c(c1NC(=O)c1cc3ccccc3o1)CSC2 | -29.8% (inactive) |  |
| O=c1cc(Cl)c2ccccc2n1-c1ccccc1 | 22% (inactive) |  |
| CCN(CC)C(=O)C1=C(C)N(Cc2ccc(OC)cc2)C(=O)C(CC(=O)NCc2ccco2)C1 (stereo not given) | -18.4% (inactive) |  |
| CCOC(=O)N1CCC(Nc2c(NCCCN3CCN(c4ccc(OC)cc4)CC3)c(=O)c2=O)CC1 | -0.704% (inactive) |  |
| O=C(N=C1SC2CS(=O)(=O)CC2N1c1ccccc1)c1ccccc1 (stereo not given) | 11.5% (inactive) |  |
| CCc1nccn1S(=O)(=O)c1cc(Br)ccc1Br | -16.5% (inactive) |  |
| CC(=O)c1c(C)[nH]c(C(=O)N2CCN(S(=O)(=O)c3ccc(F)c(F)c3)CC2)c1C |  | 0.231 µM (active) |
| Cc1ccccc1SCC(=O)OCC(=O)N1CC(=O)Nc2ccccc21 | 5.39% (inactive) |  |
| O=C(COc1cc2oc(=O)c3c(c2cc1Cl)CCC3)NCCCN1CCOCC1 | -7.82% (inactive) |  |
| O=C(OC12CC3CC(CC(C3)C1)C2)c1ccc(NCc2cc(O)ccc2O)cc1 |  | 2.06 µM (active) |
| O=S(=O)(Nc1ccccc1Br)c1cccs1 | 9.21% (inactive) |  |
| CCC(=O)Nc1ccc2c(c1)nc(CCN1CCN(C)CC1)n2C | -4.21% (inactive) |  |
| CCOc1ccc(-c2ccc(SCC(=O)N3CCOCC3)nn2)cc1 | -7.39% (inactive) |  |
| NC(=O)c1cc(S(=O)(=O)NCCCc2ccco2)cs1 | -27.2% (inactive) |  |
| COc1ccc(CNC(=O)C[C@H]2C[C@H](C(=O)N3CCOCC3)[C@@]3(CCC4CCCC4)c4[nH]c5ccc(Cl)cc5c4CCN3C2=O)cc1OC |  | 16.4 µM (active) |
| O=[N+]([O-])c1cc2ccccc2nc1-c1ccccc1 | -16% (inactive) |  |
| COc1ccc(C2CC(c3ccc(C)cc3)Nc3nc(N)nn32)cc1 (stereo not given) | -9.25% (inactive) |  |
| C[C@H]1CN([C@@H](C)CO)C(=O)c2cc(-c3cccc(F)c3)cnc2O[C@@H]1CN(C)S(C)(=O)=O | 4.29% (inactive) |  |
| NNC(=O)C1CC(O)CN1S(=O)(=O)c1ccc(Cl)cc1 (stereo not given) | -1.12% (inactive) |  |

| SMILES | activity change, negative = growth inhibition | Potency |
| --- | --- | --- |
| Cc1ccc(CNC(=O)Cc2cn(C)c3ccccc23)cc1 | 18.9% (inactive) |  |
| CCOc1cc2[nH]c(=O)n(Cc3ccc(C(=O)NCCN(CC)CC)cc3)c(=O)c2cc1OCC | -21.8% (inactive) |  |
| Cc1ccn2c(-c3csc(Nc4ccc(C(=O)O)cc4)n3)c(C)nc2c1 | -25.8% (inactive) |  |
| CCCCc1nc2ccccc2c(NC(=O)CN2CCN(C)CC2)c1CCC | -15.1% (inactive) |  |
| Cc1ccc(S(=O)(=O)N2CCC(C(=O)NCC3CCCO3)CC2)cc1 (stereo not given) | -17% (inactive) |  |
| O=c1c2ccccc2ncn1CCc1ccncc1 | 6.46% (inactive) |  |
| CC(C)(C)CC(=O)Nc1nc(C(N)Cc2ccc(C(F)(F)F)cc2)cs1 (stereo not given) |  | 23.1 µM (active) |
| Cc1cccc(C(=O)Nc2ccc(C(=O)/C=C/c3cccs3)cc2)c1 |  | 16.4 µM (active) |
| CC(=O)OCc1cc2cc(C)ccc2[nH]c1=O | -29.4% (inactive) |  |
| COc1ccc(/C=C2\N=C3CCCN3C2=O)cc1 | -10.1% (inactive) |  |
| CSc1nc(-c2ccc(F)cc2)nc2c1Cc1c(CO)cnc(C)c1O2 | 7.44% (inactive) |  |
| COc1ccc(-c2cc(C(F)(F)F)nc(SCC(=O)Nc3ccc4c(c3)OCO4)n2)cc1OC | 2.49% (inactive) |  |
| Nc1cc(=O)n(Cc2ccccc2)c(=O)n1Cc1ccccc1 | -10.3% (inactive) |  |
| CC(=O)c1ccc(NC(=O)CSc2nnc(NC(=O)Nc3ccccc3)s2)cc1 | -18.4% (inactive) |  |
| Cn1c(CCNS(=O)(=O)c2ccc(F)cc2)nnc1SCc1cccnc1 | 6.59% (inactive) |  |
| Cc1ccc(C)c(NC(=O)CCC(=O)N/N=C2/CC(=O)CC(C)(C)C2)c1 | -5.64% (inactive) |  |
| O[C@H]1CN(Cc2cccs2)[C@@H](c2ccc(Cl)cc2)C[C@@H]1n1cc(C2CC2)nn1 | -3.89% (inactive) |  |
| Cc1ccc(C(=O)OCC(=O)NC2CCCCCCC2)cc1C | -4.81% (inactive) |  |
| COc1ccc(-c2nnc(SC(C)C#N)o2)cc1 (stereo not given) | -9.97% (inactive) |  |
| CCOC(=O)c1[nH]c(C)c(C(=O)OCC(=O)N2c3ccccc3CC2C)c1C (stereo not given) | -30.2% (inactive) |  |
| COc1cccc(CNC(=O)CCCC(=O)Nc2cccc([N+](=O)[O-])c2)c1 | -19.6% (inactive) |  |
| Cn1c(SCC(=O)N/N=C/c2ccc(O)c(O)c2)nc2ccccc21 | -81.7% (inactive) |  |
| O=C(NNC(=O)c1ccc(-c2ccccc2)cc1)Nc1ccccc1 | -6.03% (inactive) |  |
| CC(C)NC(=O)NNc1c(Cl)cncc1Cl | 9.64% (inactive) |  |
| Nc1nc(SCC(=O)NN(c2ccccc2)c2ccccc2)n[nH]1 | -13.5% (inactive) |  |

| SMILES | activity change, negative = growth inhibition | Potency |
| --- | --- | --- |
| Cc1cc(C)n2c(NCc3ccccc3)c(CC(C)C)nc2n1 |  | 14.6 µM (active) |
| O=C(Nc1cccc(C(F)(F)F)c1)c1ccc(N2CCNCC2)c([N+](=O)[O-])c1 |  | 14.6 µM (active) |
| O=C(CCNS(=O)(=O)c1ccc(Br)s1)NCc1ccccc1Cl | 5% (inactive) |  |
| COc1ccc(C)cc1Nc1nc(C)nc2c1oc1ccccc12 | -29.3% (inactive) |  |
| CCCCNC(=O)CSc1nc2cc3c(cc2c(=O)n1CCCCCC(=O)NCc1ccc2c(c1)OCO2)OCO3 | 9.03% (inactive) |  |
| CCC1(C)COC(c2ccc(OC)c(OC)c2)OC1 (stereo not given) | -1.89% (inactive) |  |
| Cc1ccn(-c2cccc(-n3ccc(C)n3)n2)n1 | -1.46% (inactive) |  |
| OCC[C@H]1C[C@H](O)[C@@H](O)[C@]2(CCCCO2)O1 | -0.0748% (inactive) |  |
| CCCCc1ccc(NS(=O)(=O)c2cccc(C(=O)N3CCCN(C)CC3)c2)cc1 |  | 23.1 µM (active) |
| COc1ccc(-c2nn(-c3ccccc3)cc2/C=C\C(=O)Nc2ccc(C(=O)O)cc2)cc1 |  | 23.1 µM (active) |
| CCNc1nc(-c2cc3ccccc3o2)cs1 | 6.56% (inactive) |  |
| NC(=O)C1=C[C@@H](c2csc3ccccc23)C[C@@H](OCc2ccc(CO)cc2)O1 |  | 25.9 µM (active) |
| COc1ccc(OC)c(C(=O)NC2CCCc3c2cnn3-c2cc(C)cc(C)c2)c1 (stereo not given) |  | 29.1 µM (active) |
| NC1=NC(c2ccc([N+](=O)[O-])cc2)N(c2ccc(F)cc2)C(N)=N1 (stereo not given) | -21.7% (inactive) |  |
| Cc1nn(C(C)C(=O)N2CCOCC2)c(=O)c2nn(-c3ccccc3)c(C)c12 (stereo not given) | 8.07% (inactive) |  |
| COc1ccc(NC(=O)CN(C)CC(=O)Nc2cccc(C(F)(F)F)c2)cc1 | -4% (inactive) |  |
| O=C(Nc1ccc2c(c1)[C@@H]1C[C@@H](CC(=O)N3CCCCC3)O[C@@H](CO)[C@@H]1O2)NC1CCCCC1 | -8.78% (inactive) |  |
| CCCc1cc(=O)[nH]c(SCC(=O)c2c(N)n(CC(C)C)c(=O)n(C)c2=O)n1 |  | 7.31 µM (active) |
| CCOc1ccc(NC(=O)[C@H](C)NC(=O)C2CC(=O)N(c3ccc(OC)cc3)C2)cc1 (stereo not given in full) | 4.17% (inactive) |  |
| CC(=O)Nc1ccc(N2C(=O)CC(Sc3nccc(C)n3)C2=O)cc1 (stereo not given) | -22.2% (inactive) |  |
| Cc1cccc(C(=O)OCC(=O)Nc2ccc(F)cc2)c1 | -20.9% (inactive) |  |
| CN[C@@H]1[C@H](O[C@H]2[C@H](O[C@H]3[C@H](O)[C@@H](O)[C@H](N=C(N)N)[C@@H](O)[C@@H]3N=C(N)N)O[C@@H](C)[C@]2(O)CO)O[C@@H](CO)[C@H](O)[C@H]1O | 5.85% (inactive) |  |
| Cc1[nH]n(-c2ccc([N+](=O)[O-])cc2)c(=O)c1C=NCCN1CCN(C(=O)c2ccccc2F)CC1 |  | 9.2 µM (active) |
| Cc1ccc(C(=O)OCC(=O)NC(=O)Cc2ccccc2)c(O)c1 | 5.48% (inactive) |  |
| Cc1ccc(C)c(N2CCN(S(=O)(=O)c3ccc4c(c3)oc(=O)n4C)CC2)c1 | -18.2% (inactive) |  |

| SMILES | activity change, negative = growth inhibition | Potency |
| --- | --- | --- |
| N=c1c2c(-c3ccccc3)c(-c3ccccc3)n(Cc3ccccc3)c2ncn1CCCO |  | 10.3 µM (active) |
| Cc1ccc(C(=O)NCC(=O)OCC(=O)NC2CCCCCCC2)cc1 | 2.91% (inactive) |  |
| O=C(COc1ccc([N+](=O)[O-])cc1)Nc1ccc(N2CCCC2)cc1 | -21.3% (inactive) |  |
| CC1COc2ccccc2N1C(=O)c1ccc(F)cc1 (stereo not given) | -11.6% (inactive) |  |
| CC(C)(C)C1CCC(C(=O)NCC(c2cccs2)N2CCOCC2)CC1 (stereo not given) |  | 16.4 µM (active) |
| CN1c2ccc([N+](=O)[O-])cc2C(C)(C)C12C=Cc1cc(C(=O)O)ccc1O2 (stereo not given) | 1.71% (inactive) |  |
| COc1ccc(OC)c(NC(=O)c2ccc3c(c2)C(=O)N(c2ccc(OC(C)=O)cc2)C3=O)c1 | 5.37% (inactive) |  |
| CC(C)CNc1ncnc2c1nnn2C | -14.1% (inactive) |  |
| Cc1ccc2cc(CCNC(=O)c3c(-c4ccccc4Cl)noc3C)c(=O)[nH]c2c1 |  | 23.1 µM (active) |
| CC(=O)NC1CCN(CC(=O)Nc2nccs2)CC1 | 13.2% (inactive) |  |
| Cc1ccc2[nH]cc(CCNC(=O)C3CCCCC3)c2c1 | -21.5% (inactive) |  |
| COc1ccc(S(=O)(=O)N2CCN(C(=O)N(C)C)C2C)cc1 (stereo not given) | 25.4% (inactive) |  |
| CNS(=O)(=O)c1ccc(NC(=O)Nc2ccc3c(c2)OCO3)cc1 | -8.43% (inactive) |  |
| CCOc1ccccc1NC(=O)C1CCCN(C(=O)Nc2ccccc2)C1 (stereo not given) | -4% (inactive) |  |
| Cc1nn2c(=O)cc(COC(=O)c3cccc(NC(=O)COc4ccccc4Cl)c3)nc2s1 | -1.04% (inactive) |  |
| COc1cc(OC)nc(N/N=C(\c2ccccc2)c2ccncc2)n1 | -0.201% (inactive) |  |
| COc1cc(Br)cc2cc(S(=O)(=O)c3ccccc3)c(=O)oc12 | -17.1% (inactive) |  |
| O=C(c1ccc(Cl)c(Cl)c1)N1CCCC1 | 3.77% (inactive) |  |
| CC1=C(C)CC(C(=O)NC(C)CCc2ccccc2)C(C(=O)O)C1 (stereo not given) | 16.8% (inactive) |  |
| Cc1ccccc1-c1nc2cc(NC(=O)c3cccc(OCCC(C)C)c3)ccc2o1 |  | 23.1 µM (active) |
| CCCc1cc(=O)[nH]c(SCC(=O)Nc2ccc(S(=O)(=O)N3CCCC3)cc2)n1 | 8.44% (inactive) |  |
| CCNC(=O)C1(C)CCN(Cc2ccc(C(=O)OCC)o2)C1 (stereo not given) | -13.1% (inactive) |  |
| Cn1c(=O)c2c(n3c4ccccc4nc13)NC(=O)CC2c1cccc(Cl)c1 (stereo not given) | -18.7% (inactive) |  |
| CCCN(C(=O)CSc1nnc(N)s1)c1c(N)n(Cc2ccccc2)c(=O)[nH]c1=O | 9.05% (inactive) |  |
| O=C(O)c1cccc(S(=O)(=O)N2CC=C(c3ccccc3)CC2)c1 | 7.01% (inactive) |  |
